Laboratory results: PubChem BioAssay AID1159580 (chemical genetic matrix, 2015)
Where “and” joins values, the source holds several entries; their conditions need not be identical. Identical values can stand only once. Hit rate of the full screen: of about 5,500 compounds, about 2,000 (36%) were called active. Another 18% or so got no clear call; they are omitted. No stated cut-off is given here; in the data, active means normalized growth mostly below about 0.91 (no sharp cut-off); inconclusive means no clear call, values can overlap the other calls; inactive means mostly above about 0.92. Some of the results follow.

Assay: chemical genetic growth profiling, strain panel (AID 1159580);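 further: tested at 20 µM; growth read once vehicle control cultures reached saturation at 30 °C; 1 = growth at the plate median or of vehicle wells; lower values mean less growth of the strain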
Settings: S. cerevisiae deletion strains, growth OD

Measured: normalized growth

CC1(C)O[C@@H]2CC3C4C[C@H](F)C5=CC(=O)C=C[C@]5(C)[C@@]4(F)[C@@H](O)C[C@]3(C)[C@]2(C(=O)CO)O1 (stereo partly specified)
inactive: locus YAL013W, strain DEP1, active compounds read low 1 | locus YAL021C, strain ccr4, active compounds read low 1.01 | locus YAL026C, strain drs2, active compounds read low 1 | locus YAL030W, strain snc1, active compounds read low 1.01 | locus YBL061C, strain skt5, active compounds read low 1.01 | locus YBR009C, strain hhf1, active compounds read low 1.01 | locus YBR021W, strain FUR4, active compounds read low 0.995 | locus YBR023C, strain chs3, active compounds read low 1.03 | locus YBR171W, strain sec66, active compounds read low 1.02 | locus YBR229C, strain ROT2, active compounds read low 0.999 | locus YBR231C, strain swc5, active compounds read low 1.01 | locus YBR279W, strain paf1, active compounds read low 1.05 | locus YCL011C, strain gbp2, active compounds read low 1.03 | locus YCL016C, strain dcc1, active compounds read low 1.02 | locus YCL029C, strain bik1, active compounds read low 1.01 | locus YCL061C, strain MRC1, active compounds read low 1.03 | locus YCL069W, strain vba3, active compounds read low 1.02 | locus YCR088W, strain abp1, active compounds read low 1.01 | locus YDL005C, strain med2, active compounds read low 1.02 | locus YDL035C, strain GPR1, active compounds read low 0.982 | locus YDL040C, strain nat1, active compounds read low 1.01 | locus YDL074C, strain BRE1, active compounds read low 1 | locus YDL101C, strain DUN1, active compounds read low 1.01 | locus YDL185W, strain tfp1, active compounds read low 1.01 | locus YDL192W, strain arf1, active compounds read low 1.01 | locus YDR001C, strain nth1, active compounds read low 1.02 | locus YDR069C, strain doa4, active compounds read low 1 | locus YDR101C, strain arx1, active compounds read low 0.988 | locus YDR137W, strain rgp1, active compounds read low 1.02 | locus YDR159W, strain sac3, active compounds read low 0.973 | locus YDR162C, strain NBP2, active compounds read low 0.993 | locus YDR195W, strain ref2 1.01 | locus YDR297W, strain sur2, active compounds read low 1.01 | locus YDR318W, strain mcm21, active compounds read low 1.02 | locus YDR334W, strain swr1, active compounds read low 1.01 | locus YDR335W, strain msn5, active compounds read low 1.02 | locus YDR388W, active compounds read low 1.01 | locus YDR392W, strain spt3, active compounds read low 0.975 | locus YDR502C, strain sam2, active compounds read low 1.01 | locus YEL003W, strain gim4, active compounds read low 1 | locus YEL037C, strain rad23, active compounds read low 1.01 | locus YEL061C, strain CIN8 (second series), active compounds read low 1.02 | locus YEL061C, strain CIN8, active compounds read low 0.992 | locus YER015W, strain faa2, active compounds read low 1.01 | locus YER016W, strain bim1, active compounds read low 1.01 | locus YER110C, active compounds read low 1.02 | locus YER111C, strain swi4, active compounds read low 1.01 | locus YER155C, strain BEM2 (second series), active compounds read low 1.02 | locus YER155C, strain BEM2, active compounds read low 0.997 | locus YER167W, strain BCK2, active compounds read low 1 | locus YFR010W, strain ubp6, active compounds read low 1.01 | locus YGL078C, strain dbp3, active compounds read low 1.02 | locus YGL086W, strain mad1, active compounds read low 0.992 | locus YGL167C, strain pmr1, active compounds read low 1.01 | locus YGL173C, strain kem1, active compounds read low 1.01 | locus YGL227W, strain vid30, active compounds read low 1.02 | locus YGL240W, strain doc1, active compounds read low 0.997 | locus YGL248W, strain PDE1, active compounds read low 1.01 | locus YGL253W, strain hxk2, active compounds read low 1.01 | locus YGR078C, strain PAC10, active compounds read low 0.994 | locus YGR135W, strain pre9, active compounds read low 1.07 | locus YGR252W, strain gcn5, active compounds read low 1.07 | locus YHR013C, strain ard1, active compounds read low 1.05 | locus YHR027C, strain rpn1, active compounds read low 1.01 | locus YHR030C, strain SLT2, active compounds read low 0.99 and 0.972 | locus YHR079C, strain IRE1 (second series), active compounds read low 1.01 | locus YHR079C, strain IRE1, active compounds read low 0.969 | locus YHR094C, strain hxt1, active compounds read low 1.02 | locus YHR129C, strain ARP1, active compounds read low 0.997 | locus YHR142W, strain chs7, active compounds read low 1.03 | locus YHR200W, strain rpn10, active compounds read low 1.02 | locus YIL066C, strain RNR3, active compounds read low 0.993 | locus YIL073C, strain SPO22, active compounds read low 1.02 | locus YIL125W, strain kgd1, active compounds read low 1.01 | locus YIR030C, strain dcg1, active compounds read low 1.02 | locus YJL092W, strain hpr5, active compounds read low 1.02 | locus YJL095W, strain BCK1 (second series), active compounds read low 1.02 | locus YJL095W, strain BCK1, active compounds read low 1.01 and 0.978 | locus YJL115W, strain asf1, active compounds read low 1.01 | locus YJL129C, strain trk1, active compounds read low 1.02 | locus YJL134W, strain LCB3, active compounds read low 1 | locus YJL154C, strain vps35, active compounds read low 1.01 | locus YJL164C, strain tpk1, active compounds read low 1.01 | locus YJL166W, strain qcr8, active compounds read low 1.03 | locus YJL168C, strain set2, active compounds read low 1.02 | locus YJL187C, strain SWE1 (second series), active compounds read low 0.999 | locus YJL187C, strain SWE1, active compounds read low 1.01 | locus YJR043C, strain POL32, active compounds read low 0.988 | locus YJR066W, strain TOR1, active compounds read low 0.952 | locus YJR075W, strain HOC1, active compounds read low 0.994 | locus YKL009W, strain mrt4, active compounds read low 0.996 | locus YKL068W, active compounds read low 1.01 | locus YKL085W, strain MDH1 (second series), active compounds read low 1.01 | locus YKL085W, strain MDH1, active compounds read low 1.01 | locus YKL160W, strain elf1, active compounds read low 1.03 | locus YKL190W, strain CNB1, active compounds read low 0.994 | locus YKR001C, strain vps1, active compounds read low 1 | locus YKR026C, strain gcn3, active compounds read low 1.01 | locus YKR091W, strain srl3, active compounds read low 1.01 | locus YLL001W, strain dnm1, active compounds read low 1.01 | locus YLL026W, active compounds read low 1.01 | locus YLL041C, strain sdh2, active compounds read low 1.01 | locus YLR027C, strain aat2, active compounds read low 1.01 | locus YLR039C, strain RIC1, active compounds read low 1.05 | locus YLR058C, strain SHM2, active compounds read low 1.01 | locus YLR102C, strain apc9, active compounds read low 1.02 | locus YLR113W, strain HOG1, active compounds read low 0.994 | locus YLR221C, strain rsa3, active compounds read low 1.02 | locus YLR258W, strain gsy2, active compounds read low 1.01 | locus YLR262C, strain YPT6 (second series), active compounds read low 1.04 | locus YLR262C, strain YPT6, active compounds read low 0.968 | locus YLR268W, strain sec22, active compounds read low 1.01 | locus YLR320W, strain mms22, active compounds read low 1.04 | locus YLR330W, strain CHS5, active compounds read low 1 | locus YLR342W, strain FKS1 (second series), active compounds read low 1.01 | locus YLR342W, strain FKS1, active compounds read low 1.02 | locus YLR357W, strain rsc2, active compounds read low 1.01 | locus YLR370C, strain arc18, active compounds read low 1.01 | locus YLR371W, strain rom2, active compounds read low 1.01 | locus YLR384C, strain iki3, active compounds read low 1.02 | locus YLR418C, strain cdc73, active compounds read low 1.03 | locus YML016C, strain PPZ1, active compounds read low 0.998 | locus YML032C, strain rad52, active compounds read low 1.01 | locus YML120C, strain ndi1, active compounds read low 1.03 | locus YML124C, strain tub3, active compounds read low 1.01 | locus YMR058W, strain fet3, active compounds read low 1.01 | locus YMR078C, strain ctf18, active compounds read low 1.01 | locus YMR125W, strain sto1, active compounds read low 1.03 | locus YMR129W, active compounds read low 1.01 | locus YMR205C, strain PFK2, active compounds read low 1.01 | locus YMR223W, strain ubp8, active compounds read low 1.04 | locus YMR231W, strain pep5, active compounds read low 1.01 | locus YMR307W, strain GAS1, active compounds read low 0.967 | locus YNL067W, strain RPL9B, active compounds read low 0.993 | locus YNL071W, strain lat1, active compounds read low 1.02 | locus YNL128W, strain TEP1, active compounds read low 1.01 | locus YNL183C, strain NPR1, active compounds read low 0.975 | locus YNL209W, strain ssb2, active compounds read low 1.02 | locus YNL233W, strain BNI4, active compounds read low 1 | locus YNL248C, strain rpa49, active compounds read low 1.01 | locus YNL250W, strain rad50, active compounds read low 1.05 | locus YNL271C, strain bni1, active compounds read low 1.02 | locus YNL298W, strain CLA4, active compounds read low 1.01 | locus YNL307C, strain MCK1, active compounds read low 1.03 | locus YNL322C, strain KRE1 (second series), active compounds read low 1.03 | locus YNR049C, strain mso1, active compounds read low 1 | locus YNR052C, strain pop2, active compounds read low 1.01 | locus YOL012C, strain htz1 0.765 | locus YOL147C, strain pex11, active compounds read low 1.02 | locus YOR001W, strain rrp6, active compounds read low 0.98 | locus YOR061W, strain CKA2, active compounds read low 1.01 | locus YOR069W, strain VPS5, active compounds read low 1 | locus YOR070C, strain gyp1, active compounds read low 1.03 | locus YOR080W, strain dia2, active compounds read low 1.02 | locus YOR083W, strain WHI5, active compounds read low 1.04 | locus YOR106W, strain vam3, active compounds read low 1.04 | locus YOR136W, strain idh2, active compounds read low 1.01 | locus YOR144C, strain elg1, active compounds read low 1.01 | locus YOR184W, strain ser1, active compounds read low 1.02 | locus YOR231W, strain MKK1, active compounds read low 0.986 | locus YOR265W, strain rbl2, active compounds read low 1.01 | locus YOR270C, strain vph1, active compounds read low 1.04 | locus YOR290C, strain snf2, active compounds read low 0.985 | locus YOR316C, strain cot1, active compounds read low 1.01 | locus YPL051W, strain arl3, active compounds read low 1.01 | locus YPL055C, strain LGE1, active compounds read low 0.996 | locus YPL078C, strain atp4, active compounds read low 1.02 | locus YPL106C, strain sse1, active compounds read low 1.01 | locus YPL240C, strain hsp82, active compounds read low 1.01 | locus YPL241C, strain CIN2, active compounds read low 1 | locus YPL256C, strain CLN2, active compounds read low 0.987 | locus YPR119W, strain clb2, active compounds read low 1.02 | locus YPR141C, strain kar3, active compounds read low 1.01 | locus YPR163C, strain tif3, active compounds read low 1.02 | locus YPR167C, strain met16, active compounds read low 1.01 | strain wtn01, active compounds read low 1.01
